This note sets out measurements from PubChem BioAssay (NCATS).

Molecules are shown by their SMILES. Several values for one entry are separate records, joined by “and”; a condition that tells them apart may be missing. Identical values can stand only once. Records with an inconclusive call do not appear. Values without a mark were called inactive. Activity calls are given as the source filed them. Calls come from the whole dose curve; as a rule, active = well fitted activation curve with a large enough effect; inconclusive = small, poorly fitted or top-dose-only effect; inactive = no such curve, though single readings can be large or run the other way.
Potency is the fitted concentration of half-maximal effect.

Chain of Cellular tumor antigen p53 (Homo sapiens) (P04637 whole entry, looked up): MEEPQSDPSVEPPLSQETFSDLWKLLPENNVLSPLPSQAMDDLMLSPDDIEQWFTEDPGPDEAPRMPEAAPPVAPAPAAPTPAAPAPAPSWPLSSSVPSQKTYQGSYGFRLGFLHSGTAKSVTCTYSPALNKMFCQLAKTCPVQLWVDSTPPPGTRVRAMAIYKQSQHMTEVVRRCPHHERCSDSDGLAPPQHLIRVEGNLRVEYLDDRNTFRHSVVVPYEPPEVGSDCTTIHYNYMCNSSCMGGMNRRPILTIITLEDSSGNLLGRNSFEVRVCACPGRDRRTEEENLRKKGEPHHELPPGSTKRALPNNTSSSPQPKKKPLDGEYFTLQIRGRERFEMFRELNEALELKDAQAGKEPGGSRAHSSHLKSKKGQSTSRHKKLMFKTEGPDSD

This test concerns the target Cellular tumor antigen p53 (Homo sapiens) (UniProt P04637). Description: Primary qHTS for small molecule compounds that upregulate eGFP-tagged delta133p53alpha (in N-terminal) cells. (AID 2060322).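 For activation: series mostly up to about 56 µM; 0% = DMSO vehicle and 100% = reference activator.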 Note: nearly all actives have a fitted effect of over 75% in size. The settings on record: NCI-H358 eGFP-delta133p53alpha fluorescence, 24 h; activation: active compounds read high. The method in brief:
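NCI-H358 cells pre-induced 24 h with 10 ng/ml doxycycline to express N-terminal eGFP-delta133p53alpha, then dosed 24 h at 37C without doxycycline; fixed, Hoechst-stained, GFP intensity by laser scanning cytometry, normalized to DMSO (0%) and 57.5 uM 5-azacytidine (100%).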
In general terms: Quantitative high-throughput screening tests each substance at several concentrations.
On to `CC(O)CN(CCN(CC(C)O)CC(C)O)CC(C)O` (stereo not given), for which the activation was 22%.
Still for that read-out and setting: the same measure for `CCOC(=O)[C@H](CCc1ccccc1)N[C@@H](C)C(=O)N1Cc2cc(OC)c(OC)cc2C[C@H]1C(=O)O`: -5.86%; for `CCCCC(=O)O[C@]1(C(=O)CO)CC[C@H]2[C@@H]3CCC4=CC(=O)CC[C@]4(C)[C@H]3[C@@H](O)C[C@@]21C`: 29.3%; for `COC(=O)c1cc(S(N)(=O)=O)ccc1OC`: -3.95%.
Consider `CN(C)CCn1nnnc1SCC1=C(C(=O)O)N2C(=O)[C@@H](NC(=O)Cc3csc(N)n3)[C@H]2SC1`, for which the activation was -0.565%.
Turning to `C[C@]12CCC(=O)C=C1CC[C@@H]1[C@@H]2[C@@H](O)C[C@@]2(C)[C@H]1CC[C@]2(O)C(=O)COC(=O)CCC(=O)O`, the activation was 1.69%.
The same measure, in the same setting: the same measure for `COc1cc2nc(N3CCN(C(=O)C4CCCO4)CC3)nc(N)c2cc1OC` (stereo not given): 1.69% and 38.8%.
For `COCCc1ccccn1`, the activation was 15.1%.
The same measure, in the same setting: the figure for `COC(=O)N[C@H](C(=O)N[C@@H](Cc1ccccc1)[C@@H](O)CN(Cc1ccc(-c2ccccn2)cc1)NC(=O)[C@@H](NC(=O)OC)C(C)(C)C)C(C)(C)C` is -2.82% and 23.4%; for `COc1ccc(S(=O)(=O)N2c3ccc(Cl)cc3[C@@](O)(c3ccccc3Cl)[C@H]2C(=O)N2CCC[C@@H]2C(N)=O)cc1OC` it is -10.9%; for `O=C(O)C[C@H](O)C[C@H](O)C=Cc1c(C2CC2)nc2ccccc2c1-c1ccc(F)cc1` it is -5.06%.
On to `O=C(O)C(Cc1cc(I)c(O)c(I)c1)c1ccccc1` (stereo not given), for which the activation was -19.8%.
Same read-out and setting: the figure for `COCCc1ccc(OCC2CO2)cc1` (stereo not given) is 7.53%; for `COc1ccc2c(c1)c(CC(=O)OC/C=C(\C)CC/C=C(\C)CCC=C(C)C)c(C)n2C(=O)c1ccc(Cl)cc1` it is -1.69%; for `Oc1ccccc1` it is -1.69%.
The same measure, in the same setting: the figure for `CC(O)COc1ccccc1` (stereo not given) is -13%.
As for `CCS(=O)(=O)CCn1c([N+](=O)[O-])cnc1C`, the Potency is 17.4 µM (active).
Take `COc1cc(C=CC(=O)O)ccc1O`: the activation was -12.5%.
Same read-out and setting: the figure for `CN(C)CCC=C1c2ccccc2COc2ccc(CC(=O)O)cc21` is 16.8%; for `CCCCCC1Nc2cc(C(F)(F)F)c(S(N)(=O)=O)cc2S(=O)(=O)N1` (stereo not given) it is -4.18%; for `CC1(C)C(=O)CCC2(C)C1C(O)C=C1COC(=O)C12O` (stereo not given) it is 25.2%.
In the case of `NCc1ccccc1Sc1ccccc1CO`, the activation was 15.3%.
On the same count and under the same terms, the figure for `COc1ccc(C2C(=O)c3ccccc3C2=O)cc1` is -15.9%; for `COc1ccc([C@@H]2CC(=O)c3c(O)cc(O[C@@H]4O[C@H](CO[C@@H]5O[C@@H](C)[C@H](O)[C@@H](O)[C@@H]5O)[C@@H](O)[C@H](O)[C@@H]4O)cc3O2)cc1O` it is 4.43% and 6.54%.
Still for that read-out and setting: the same measure for `Cc1c(N(C)CS(=O)(=O)O)c(=O)n(-c2ccccc2)n1C`: -7.34%; for `C=CCc1ccc(O)c(OC)c1`: 15.1%.
On to `CN1CCc2cccc3c2[C@H]1Cc1ccc(O)c(O)c1-3`, for which the activation was 21.8%.
On the same count and under the same terms, the figure for `CC(COc1ccccc1)NN` (stereo not given) is 6.69%.
The same measure, in the same setting: the same measure for `CN(C)CCCSc1ccccc1NC(=O)/C=C/c1ccccc1`: -10%; for `C[C@H](O)C(=O)Nc1c(I)c(C(=O)NC(CO)CO)c(I)c(C(=O)NC(CO)CO)c1I`: 10.9%.
Consider `C[C@H]1O[C@@H](O[C@H]2CC[C@@]3(C)[C@H](CC[C@@H]4[C@@H]3C[C@@H](O)[C@]3(C)[C@@H](C5=CC(=O)OC5)CC[C@]43O)C2)C[C@H](O)[C@@H]1O[C@H]1C[C@H](O)[C@H](O[C@H]2C[C@H](O)[C@H](O[C@@H]3O[C@H](CO)[C@@H](O)[C@H](O)[C@H]3O)[C@@H](C)O2)[C@@H](C)O1`, for which the Potency was 1.55 µM (active).
Take `CCOC(=O)c1cccnc1`: the activation was -9.6%.
On the same count and under the same terms, the same measure for `COc1cc(C(=O)NCCCCCC(=O)O)cc(OC)c1OC`: -9.6%; for `COc1ccc2c3c1OC1C[C@@H](O)C=C[C@@]31CCN(C)C2` (stereo not given in full): 8.8%; for `Cc1noc(NS(=O)(=O)c2ccc(N)cc2)c1C`: 9.21% and -0.487%.
Same read-out and setting: the figure for `CCOc1ccc(Cc2cc([C@@H]3O[C@H](CO)[C@@H](O)[C@H](O)[C@@H]3O)ccc2Cl)cc1` is -1.71%; for `NS(=O)(=O)c1ccc(NC(=O)CCC(=O)O)cc1` it is 14.1%.
As for `CN(C)[C@@H](CCOc1cccc2ccccc12)c1ccccc1`, the activation was 8.7%.
Still for that read-out and setting: the same measure for `CCCCOc1ccc(C(=O)CCN2CCCCC2)cc1`: 10.9%.
Take `CNC(=O)CN(CCN(CCN(CC(=O)[O-])CC(=O)NC)CC(=O)[O-])CC(=O)[O-].O.[Gd+3]`: the activation is 0.837%.
